# In PubChem BioAssay (NCATS):
# Records with an inconclusive call do not appear. Values without a mark were called inactive. Calls of active or inactive are those of the source. Calls come from the whole dose curve; as a rule, active = well fitted cell-killing curve with a large enough effect; inconclusive = small, poorly fitted or top-dose-only effect, or effect the other way; inactive = no such curve, though single readings can be large or run the other way.
# Experiment: Viability qHTS for spleen associated tyrosine kinase inhibitor (SYKi) drug resistant MV4-11 cells (AID 1963824); note: nearly all actives have a fitted effect of over 35% in size
# Conditions: SYKi-resistant MV4-11 viability, CellTiter-Glo, 72 h; series mostly up to 45 µM
# In short: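 SYK inhibitor-resistant MV4-11 AML cells, 500 per well, added to predispensed compounds and incubated 72 hr at 37 C, 5% CO2. Viability measured by CellTiter-Glo luminescence after 10 min at room temperature.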
# Potency is the fitted concentration of half-maximal effect.
Compound,Potency,"viability, % of control"
CCCSc1nc(N[C@@H]2C[C@H]2c2ccc(F)c(F)c2)c2nnn([C@@H]3C[C@H](OCCO)[C@@H](O)[C@H]3O)c2n1,23.1 µM (active),–
CC1OC(OC2C(CO)OC(OCC3OC(OC(=O)C45CCC(C)(C)CC4C4=CCC6C7(C)CCC(OC8OC(CO)C(O)C(OC9OC(CO)C(O)C(O)C9O)C8O)C(C)(C)C7CCC6(C)C4(C)CC5)C(O)C(O)C3O)C(O)C2O)C(O)C(O)C1OC1OC(CO)C(O)C(O)C1O (stereo not drawn),–,88.5% [at 9.25 µM]
CCCCC1CCN(CCCN2C(=O)CCc3ccccc32)CC1,2.59 µM (active),–
Cn1cc(S(=O)(=O)c2ccc(Cl)cc2)c2cccc(N3CCNCC3)c21,13 µM (active),–
NC(=O)C1=CC2C3C=CC2C(OC3=O)O1 (stereo not drawn),26.6 µM (active),–
COc1cc(O)c2c(c1)C1(OC2=O)C(C)=CC(=O)C1O (stereo not drawn),16.4 µM (active),–
C[C@@H]1CCCN1CCc1cc2cc(-c3ccc(C#N)cc3)ccc2o1,20.6 µM (active),–
COc1cc([C@H]2O[C@H](c3cc(OC)c4c(c3)OCO4)[C@H](C)[C@H]2C)cc(OC)c1OC,0.893 µM (active),–
CN(C(=O)CNC(=O)/C=C/c1cccc(Cl)c1)C1CCS(=O)(=O)CC1,0.468 µM (active),–
O=C(Cc1c(F)cccc1F)Nc1cc(OCc2ccc(Cl)cc2)ccn1,14.6 µM (active),–
CNc1cc(OC)c(C(=O)N[C@@H]2CCN(Cc3ccccc3)[C@@H]2C)cc1Cl,14.6 µM (active),–
O=C(O)Cc1cn([C@@H]2OC[C@@H](O[C@@H]3O[C@H](CO)[C@@H](O)[C@H](O)[C@H]3O)[C@H](O)[C@H]2O[C@@H]2O[C@H](CO)[C@@H](O)[C@H](O)[C@H]2O)c2ccccc12,inactive,–
Cc1c(OCc2cccc(-c3ccc(C(=O)O)cc3)c2)cc2c(c1C)C(=O)C(C1CCCC1)C2 (stereo not drawn),inactive,–
O=Nc1c(-c2c(O)[nH]c3ccc(F)cc23)[nH]c2ccccc12,0.058 µM (active),–
C/C=C(\C)C(=O)OC1C[C@@]2(COC(C)=O)O[C@H]2/C=C\[C@@]2(C)O[C@@H]2[C@H]2OC(=O)C(COC(C)=O)=C12 (stereo partly drawn),4.47 µM (active),–
N#CC(CCCN1CCC(O)(c2ccc(Cl)cc2)CC1)(c1ccccc1)c1ccccc1,5.8 µM (active),–
Cc1ccnc(NC(=O)C(C)c2cccc(C(=O)c3ccccc3)c2)c1 (stereo not drawn),23.1 µM (active),–

Compound,Potency,"viability, % of control"
COc1cc(C(=O)O)ccc1OC1OC(CO)C(O)C(O)C1O (stereo not drawn),inactive,–
c1ccc2c(-c3cnn4cc(-c5ccc(OCCN6CCOCC6)cc5)cnc34)ccnc2c1,1.44 µM (active),–
COc1ccnc(CS(=O)c2nc3cc(OC(F)F)ccc3[nH]2)c1OC (stereo not drawn),inactive,–
CN[C@@H]1[C@H](O[C@H]2[C@H](O[C@@H]3[C@@H](O)[C@H](O)[C@@H](N=C(N)N)[C@H](O)[C@H]3N=C(N)N)O[C@@H](C)[C@]2(O)CO)O[C@@H](CO)[C@H](O)[C@H]1O,inactive,–
OCc1c[nH]c2ccccc12,24.3 µM (active),–
O=C(O)CCc1nccc2c1[nH]c1ccccc12,23.1 µM (active),–
CN(C)CC1CCn2cc(c3ccccc32)C2=C(C(=O)NC2=O)c2cn(c3ccccc23)CCO1 (stereo not drawn),0.411 µM (active),–
Cc1cc(N=Nc2ccc(S(=O)(=O)Nc3ccccn3)cc2)c(N)cc1O,2.59 µM (active),–
C[C@@H]1C[C@@H]([C@@H](O)C(C)(C)O)O[C@H]2C[C@@]3(C)C(=C12)C[C@H](O)[C@H]1[C@@]2(C)CCC(=O)C(C)(C)C2CC[C@@]13C (stereo partly drawn),1.26 µM (active),–
CC(=O)OC[C@@]12[C@H](O)C[C@@H](C)[C@]3(C[C@@H](c4ccoc4)OC3=O)[C@H]1C[C@H](O)C[C@]21CO1,inactive,–
CC(=O)OC1C(OC(=O)c2ccccc2)C2C(C)(C)CCC(OC(C)=O)C2(C)C23CCC(C)(C2)C(=O)CC13 (stereo not drawn),10 µM (active),–
C#CCOc1ccc2c(c1)c(-c1ccc(C(C)C)cc1)nc(=O)n2C(C)C,9.2 µM (active),–
COc1ccc2c(c1O)OC(C)(C)c1c-2ccc2c1C(=O)N(c1ccc(C(=O)c3ccccc3)cc1)C2=O,inactive,–
CC(C)(O)C(=O)N1CCN(c2ccc(C(F)(F)F)c(C3=C(c4c[nH]c5ccccc45)C(=O)NC3=O)c2)CC1,0.366 µM (active),–
O=C1NC(=NCc2cccs2)S/C1=C/c1ccc2ncccc2c1,1.84 µM (active),–
C=CC(C)(/C=C/c1ccc(O)cc1)CCC=C(C)C (stereo not drawn),23.1 µM (active),–
